In all, about 5,500 compounds went through this assay and about 2,000 (36%) were called active. Not shown: some 18% with an inconclusive outcome. Some of the results follow. A number with no mark means an inactive call. Rule as the data show it: active = normalized growth mostly below about 0.91 (no sharp cut-off); inconclusive = no clear call, values can overlap the other calls; inactive = mostly above about 0.92.
Test: chemical genetic growth profiling, strain panel (AID 1159580);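 also: tested at 20 µM; growth read once vehicle control cultures reached saturation at 30 °C; 1 = growth at the plate median or of vehicle wells; lower values mean less growth of the strain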
Conditions: S. cerevisiae deletion strains, growth OD
[1] = locus YAR019C, strain CDC15, hits give low values
[2] = locus YBL105C, strain PKC1, hits give low values
[3] = locus YBR135W, strain CKS1, hits give low values
[4] = locus YBR136W, strain MEC1, hits give low values
[5] = locus YBR160W, strain CDC28, hits give low values
[6] = locus YDL017W, strain CDC7, hits give low values
[7] = locus YDL028C, strain MPS1, hits give low values
[8] = locus YDL101C, strain DUN1, hits give low values
[9] = locus YDL108W, strain KIN28, hits give low values
[10] = locus YDL132W, strain cdc53, hits give low values
[11] = locus YDL214C, strain PRR2, hits give low values
[12] = locus YDR052C, strain DBF4, hits give low values
[13] = locus YDR054C, strain cdc34, hits give low values
[14] = locus YDR226W, strain ADK1, hits give low values
[15] = locus YDR477W, strain SNF1, hits give low values
[16] = locus YER123W, strain YCK3, hits give low values
[17] = locus YER133W, strain GLC7, hits give low values
[18] = locus YFL009W, strain cdc4, hits give low values
[19] = locus YFL029C, strain CAK1, hits give low values
[20] = locus YFR003C, strain YPI1, hits give low values
[21] = locus YFR019W, strain FAB1, hits give low values
[22] = locus YFR028C, strain CDC14, hits give low values
[23] = locus YGR040W, strain KSS1, hits give low values
[24] = locus YGR052W, strain FMP48, hits give low values
[25] = locus YGR092W, strain DBF2, hits give low values
[26] = locus YHR030C, strain SLT2, hits give low values
[27] = locus YHR079C, strain IRE1, hits give low values
[28] = locus YHR082C, strain KSP1, hits give low values
[29] = locus YHR205W, strain SCH9, hits give low values
[30] = locus YIL147C, strain SLN1, hits give low values
[31] = locus YJL095W, strain BCK1, hits give low values
[32] = locus YJL128C, strain PBS2, hits give low values
[33] = locus YJL157C, strain FAR1, hits give low values
[34] = locus YJR016C, strain ILV3, hits give low values
[35] = locus YJR066W, strain TOR1 (second series), hits give low values
[36] = locus YJR066W, strain TOR1, hits give low values
[37] = locus YKL048C, strain ELM1, hits give low values
[38] = locus YKL067W, strain YNK1, hits give low values
[39] = locus YKL101W, strain HSL1, hits give low values
[40] = locus YKL193C, strain SDS22, hits give low values
[41] = locus YKL203C, strain TOR2, hits give low values
[42] = locus YLR113W, strain HOG1, hits give low values
[43] = locus YLR133W, strain CKI1, hits give low values
[44] = locus YLR403W, strain SFP1, hits give low values
[45] = locus YML070W, strain DAK1, hits give low values
[46] = locus YMR001C, strain CDC5, hits give low values
[47] = locus YMR205C, strain PFK2 (second series), hits give low values
[48] = locus YMR277W, strain FCP1, hits give low values
[49] = locus YNL006W, strain LST8, hits give low values
[50] = locus YNL020C, strain ARK1, hits give low values
[51] = locus YNL161W, strain CBK1, hits give low values
[52] = locus YNL183C, strain NPR1, hits give low values
[53] = locus YNL207W, strain RIO2, hits give low values
[54] = locus YNL222W, strain SSU72, hits give low values
[55] = locus YNL307C, strain MCK1 (second series), hits give low values
[56] = locus YOL078W, strain AVO1, hits give low values
[57] = locus YOL136C, strain PFK27, hits give low values
[58] = locus YOR061W, strain CKA2, hits give low values
[59] = locus YOR119C, strain RIO1, hits give low values
[60] = locus YOR231W, strain MKK1, hits give low values
[61] = locus YOR329C, strain SCD5, hits give low values
[62] = locus YPL031C, strain PHO85, hits give low values
[63] = locus YPL153C, strain RAD53, hits give low values
[64] = locus YPL204W, strain HRR25, hits give low values
[65] = locus YPL209C, strain IPL1, hits give low values
[66] = locus YPL256C, strain CLN2, hits give low values
[67] = locus YPR025C, strain CCL1, hits give low values
[68] = locus YPR106W, strain ISR1, hits give low values
[69] = locus YPR111W, strain DBF20, hits give low values
[70] = strain NNK1, hits give low values
[71] = strain TSCII, hits give low values

Compound Cc1nn(Cc2cccc(C(=O)Nc3ccc(Cl)cc3)c2)c(C)c1Br has a normalized growth [1] of 0.99, a normalized growth [2] of 0.976 and a normalized growth [3] of 0.986. For the same compound, the normalized growth [4] was 0.976, the normalized growth [5] was 0.979 and the normalized growth [6] was 0.985. It also gave a normalized growth [7] of 0.978, a normalized growth [8] of 0.981 and a normalized growth [9] of 0.979. It also gave a normalized growth [10] of 0.976, a normalized growth [11] of 0.96 and a normalized growth [12] of 0.986. The normalized growth [13] was 0.975, the normalized growth [14] was 0.978 and the normalized growth [15] was 0.959. It also gave a normalized growth [16] of 0.946, a normalized growth [17] of 0.953 and a normalized growth [18] of 0.978. It also gave a normalized growth [19] of 0.982, a normalized growth [20] of 0.977 and a normalized growth [21] of 0.977. It also gave a normalized growth [22] of 0.981, a normalized growth [23] of 0.965 and a normalized growth [24] of 1.01. For the same compound, the normalized growth [25] was 0.987, the normalized growth [26] was 1.1 and the normalized growth [27] was 1.11. For the same compound, the normalized growth [28] was 1.06, the normalized growth [29] was 1.01 and the normalized growth [30] was 0.978. The normalized growth [31] was 1, the normalized growth [32] was 0.952 and the normalized growth [33] was 0.968. It also gave a normalized growth [34] of 0.985, a normalized growth [35] of 0.978 and a normalized growth [36] of 1.06. It also gave a normalized growth [37] of 0.961, a normalized growth [38] of 0.965 and a normalized growth [39] of 0.955. For the same compound, the normalized growth [40] was 0.975, the normalized growth [41] was 1.04 and the normalized growth [42] was 0.923. It also gave a normalized growth [43] of 0.967, a normalized growth [44] of 0.99 and a normalized growth [45] of 0.954. The normalized growth [46] was 0.979, the normalized growth [47] was 0.965 and the normalized growth [48] was 0.98. It also gave a normalized growth [49] of 0.994, a normalized growth [50] of 0.965 and a normalized growth [51] of 0.987. The normalized growth [52] was 1.04, the normalized growth [53] was 0.978 and the normalized growth [54] was 0.981. The normalized growth [55] was 1, the normalized growth [56] was 0.973 and the normalized growth [57] was 0.92. It also gave a normalized growth [58] of 0.96, a normalized growth [59] of 1.02 and a normalized growth [60] of 0.968. It also gave a normalized growth [61] of 0.987, a normalized growth [62] of 0.963 and a normalized growth [63] of 0.957. It also gave a normalized growth [64] of 0.935, a normalized growth [65] of 0.981 and a normalized growth [66] of 1. It also gave a normalized growth [67] of 0.974, a normalized growth [68] of 0.982 and a normalized growth [69] of 0.97. For the same compound, the normalized growth [70] was 0.982 and the normalized growth [71] was 0.981.
Compound Cc1cc(C(=O)Nc2ccc(Cl)cc2)nn1C(C)(C)C has a normalized growth [1] of 0.985, a normalized growth [2] of 1 and a normalized growth [3] of 0.995. For the same compound, the normalized growth [4] was 1, the normalized growth [5] was 0.99 and the normalized growth [6] was 0.995. It also gave a normalized growth [7] of 1.01, a normalized growth [8] of 0.984 and a normalized growth [9] of 0.993. It also gave a normalized growth [10] of 0.989, a normalized growth [11] of 0.967 and a normalized growth [12] of 1. The normalized growth [13] was 0.984, the normalized growth [14] was 0.987 and the normalized growth [15] was 0.973. For the same compound, the normalized growth [16] was 0.955, the normalized growth [17] was 0.97 and the normalized growth [18] was 0.989. It also gave a normalized growth [19] of 0.984, a normalized growth [20] of 1 and a normalized growth [21] of 0.992. For the same compound, the normalized growth [22] was 1, the normalized growth [23] was 0.978 and the normalized growth [24] was 0.958. The normalized growth [25] was 0.982, the normalized growth [26] was 1.08 and the normalized growth [27] was 0.866. For the same compound, the normalized growth [28] was 1.15, the normalized growth [29] was 0.951 and the normalized growth [30] was 0.998. It also gave a normalized growth [31] of 0.849, a normalized growth [32] of 0.942 and a normalized growth [33] of 0.973. For the same compound, the normalized growth [34] was 0.984, the normalized growth [35] was 0.962 and the normalized growth [36] was 1.11. The normalized growth [37] was 0.983, the normalized growth [38] was 0.976 and the normalized growth [39] was 0.975. The normalized growth [40] was 0.993, the normalized growth [41] was 1.05 and the normalized growth [42] was 0.801 (active). For the same compound, the normalized growth [43] was 0.967, the normalized growth [44] was 0.956 and the normalized growth [45] was 0.958. For the same compound, the normalized growth [46] was 1, the normalized growth [47] was 0.966 and the normalized growth [48] was 0.975. The normalized growth [49] was 0.992, the normalized growth [50] was 0.964 and the normalized growth [51] was 0.986. The normalized growth [52] was 0.893, the normalized growth [53] was 0.998 and the normalized growth [54] was 0.992. The normalized growth [55] was 0.977, the normalized growth [56] was 0.985 and the normalized growth [57] was 0.96. It also gave a normalized growth [58] of 0.977, a normalized growth [59] of 1.02 and a normalized growth [60] of 0.877. It also gave a normalized growth [61] of 1, a normalized growth [62] of 0.982 and a normalized growth [63] of 0.957. For the same compound, the normalized growth [64] was 0.962, the normalized growth [65] was 1 and the normalized growth [66] was 0.817 (active). The normalized growth [67] was 0.999, the normalized growth [68] was 0.979 and the normalized growth [69] was 0.978. For the same compound, the normalized growth [70] was 0.984 and the normalized growth [71] was 0.985.

Source: PubChem BioAssay AID1159580 (chemical genetic matrix, 2015)
